These results are taken from PubChem BioAssay (Tox21).

Test [1] can be described thus: qHTS assay to test for compound auto fluorescence at 535 nm (green) in HEK293 cells (AID 720680). A general note: In qHTS, concentration-response curves come from the screen itself.
Test [2] is described as follows: qHTS assay to test for compound auto fluorescence at 460 nm (blue) in HEK293 cell free culture (AID 720681). The gist of the method: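 Blue fluorescence (Ex 405/Em 460 nm, triamterene-equivalent) was read immediately after pin transfer of compound or DMSO into medium (DMEM, 10% FBS) without cells.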
Test [3] can be described thus: qHTS assay to test for compound auto fluorescence at 535 nm (green) in HEK293 cell free culture (AID 720682). The gist of the method:
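Using fluorescein as calibrant, autofluorescence was quantified at 485/535 nm in cell-free DMEM containing 10% FBS after pintool addition of compound or vehicle.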

The nature of test [4]: qHTS assay to test for compound auto fluorescence at 590 nm (red) in HEK293 cell free culture (AID 720683). The gist of the method:
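Red-channel autofluorescence of compounds in culture medium (DMEM, 10% FBS), no cells, measured at 540/590 nm. Rose Bengal sodium is the reference fluorophore for equivalence.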

Test [5] in a line: qHTS assay to test for compound auto fluorescence at 590 nm (red) in HepG2 cell free culture (AID 720684). In short, it runs like this:
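Cell-free; medium MEM + 10% FBS; compound or DMSO added by pintool; read Ex 540/Em 590 nm; Rose Bengal sodium as red reference fluorophore.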

A short description of test [6]: qHTS assay to test for compound auto fluorescence at 460 nm (blue) in HepG2 cell free culture (AID 720685). In short, it runs like this: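 Cell-free plates of MEM plus 10% FBS received 23 nL compound or DMSO vehicle; blue-channel (405/460 nm) intensity scored against triamterene as reference fluorophore.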
A short description of test [7]: qHTS assay to test for compound auto fluorescence at 535 nm (green) in HepG2 cell free culture (AID 720686).
Test [8] is described as follows: qHTS assay to test for compound auto fluorescence at 460 nm (blue) in HepG2 cells (AID 720687). The gist of the method: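 Blue-channel autofluorescence (Ex/Em 405/460 nm, triamterene-equivalent) was measured after 1 hr compound exposure at 37 C, 5% CO2. Cells were HepG2, plated overnight at 37 C in MEM plus 10% FBS.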
Test [9] deals with Glucocorticoid receptor (Homo sapiens) (UniProt P04150). Nature of the test: qHTS assay to identify small molecule agonists of the glucocorticoid receptor (GR) signaling pathway (AID 720691; active = well fitted activation curve with a large enough effect in the signal ratio in the repeat runs, not every such curve was filed as active; the % refers to the signal ratio). In short, it runs like this: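 Compounds in DMSO, alongside positive controls, were added to GR-bla HeLa reporter cells and incubated 18 h at 37 C; GRE-driven beta-lactamase was detected by fluorescence after 2 h with FRET substrate at room temperature.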

The target is the same in test [10]. Nature of the test: qHTS assay to identify small molecule antagonists of the glucocorticoid receptor (GR) signaling pathway (AID 720692; active = well fitted inhibition curve with a large enough effect in the signal ratio in the repeat runs, not every such curve was filed as active; the % refers to the signal ratio). The gist of the method:
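In a 1536-well cell format, compounds were added 4 h after seeding GR-bla HeLa cells, together with dexamethasone at 5 nM final; reporter activity was measured by FRET-substrate fluorescence following 18 h at 37 C.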

Test [11] is described as follows: qHTS assay for identifying genotoxic compounds that show differential cytotoxicity against isogenic chicken DT40 cell lines with known DNA damage response pathways - wild type cell line (AID 743012). Also: nearly all actives have a fitted effect of over 60% in size. Also: potency is read from the fitted curve at half-maximal effect. In short, it runs like this: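 Viability of DNA repair-proficient chicken DT40 cells was assessed by CellTiter-Glo luminescence following 40 h compound exposure at 37 C/5% CO2.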

Test [12] is described as follows: qHTS assay for identifying genotoxic compounds that show differential cytotoxicity against isogenic chicken DT40 cell lines with known DNA damage response pathways - Rev3 mutant cell line (AID 743014). Also: nearly all actives have a fitted effect of over 55% in size. Also: potency is read from the fitted curve at half-maximal effect.
Test [13] is described as follows: qHTS assay for identifying genotoxic compounds that show differential cytotoxicity against isogenic chicken DT40 cell lines with known DNA damage response pathways - Rad54/Ku70 mutant cell line (AID 743015). Also: nearly all actives have a fitted effect of over 60% in size. Also: potency is read from the fitted curve at half-maximal effect.
Test [14] is described as follows: qHTS assay to identify small molecule antagonists of the androgen receptor (AR) signaling pathway - cell viability counter screen (AID 743033; also: nearly all actives have a fitted effect of over 45% in size).
A short description of test [15]: qHTS assay to identify small molecule antagonists of the androgen receptor (AR) signaling pathway using the MDA cell line - cell viability counter screen (AID 743041; also: nearly all actives have a fitted effect of over 45% in size; also: potency is read from the fitted curve at half-maximal effect). In short, it runs like this: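 Viability read by CellTiter-Fluor fluorescence in the same wells as the antagonist screen, added after 15.5 h of a 16 h, 37C exposure. Human breast carcinoma MDA-kb2 AR-luc cells, compounds co-dosed with agonist R1881.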

Test [16] in a line: qHTS assay to identify small molecule antagonists of the glucocorticoid receptor (GR) signaling pathway - cell viability counter screen (AID 720693). Also: nearly all actives have a fitted effect of over 55% in size.
Test [17] has as its target Androgen receptor (Homo sapiens) (UniProt P10275). Description: qHTS assay to identify small molecule antagonists of the androgen receptor (AR) signaling pathway (AID 743035; active = well fitted inhibition curve with a large enough effect in the signal ratio in the repeat runs, not every such curve was filed as active; the % refers to the signal ratio; also: potency is read from the fitted curve at half-maximal effect). In short, it runs like this:
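Reporter HEK293 cells were exposed to compounds and R1881 overnight (16 h, 37C); beta-lactamase activity was then quantified by FRET fluorescence.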

For test [18] the target is unchanged. Description: qHTS assay to identify small molecule agonists of the androgen receptor (AR) signaling pathway using the MDA cell line (AID 743040; also: nearly all actives have a fitted effect of over 20% in size). In short, it runs like this:
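Luciferase agonist assay: 16 h compound exposure at 37C without CO2 in MDA-kb2 AR-luc cells, whose MMTV promoter responds to both AR and GR. Luminescence measured after 30 min room-temperature incubation with ONE-Glo.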

For test [19] the target is unchanged. Description: qHTS assay to identify small molecule antagonists of the androgen receptor (AR) signaling pathway using the MDA cell line (AID 743042; also: potency is read from the fitted curve at half-maximal effect; nearly all actives have a fitted effect of over 55% in size). The gist of the method:
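Antagonist mode: compounds plus R1881 agonist added to MDA-kb2 AR-luc cells, incubated 16 h at 37C. Luciferase reporter luminescence quantified, with multiplexed CellTiter-Fluor readout for cell viability.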

Records with an inconclusive call do not appear. Activity calls are given as the source filed them. Unless noted, calls follow the shape of the dose curve; as a rule, active = well fitted curve in the direction sought with a large enough effect in the repeat runs; inconclusive = weak or mixed curves; inactive = no such curve, though single readings can be large; an effect the other way counts as inactive or inconclusive.

Androgen receptor (Homo sapiens), sequence (P10275 whole entry, looked up): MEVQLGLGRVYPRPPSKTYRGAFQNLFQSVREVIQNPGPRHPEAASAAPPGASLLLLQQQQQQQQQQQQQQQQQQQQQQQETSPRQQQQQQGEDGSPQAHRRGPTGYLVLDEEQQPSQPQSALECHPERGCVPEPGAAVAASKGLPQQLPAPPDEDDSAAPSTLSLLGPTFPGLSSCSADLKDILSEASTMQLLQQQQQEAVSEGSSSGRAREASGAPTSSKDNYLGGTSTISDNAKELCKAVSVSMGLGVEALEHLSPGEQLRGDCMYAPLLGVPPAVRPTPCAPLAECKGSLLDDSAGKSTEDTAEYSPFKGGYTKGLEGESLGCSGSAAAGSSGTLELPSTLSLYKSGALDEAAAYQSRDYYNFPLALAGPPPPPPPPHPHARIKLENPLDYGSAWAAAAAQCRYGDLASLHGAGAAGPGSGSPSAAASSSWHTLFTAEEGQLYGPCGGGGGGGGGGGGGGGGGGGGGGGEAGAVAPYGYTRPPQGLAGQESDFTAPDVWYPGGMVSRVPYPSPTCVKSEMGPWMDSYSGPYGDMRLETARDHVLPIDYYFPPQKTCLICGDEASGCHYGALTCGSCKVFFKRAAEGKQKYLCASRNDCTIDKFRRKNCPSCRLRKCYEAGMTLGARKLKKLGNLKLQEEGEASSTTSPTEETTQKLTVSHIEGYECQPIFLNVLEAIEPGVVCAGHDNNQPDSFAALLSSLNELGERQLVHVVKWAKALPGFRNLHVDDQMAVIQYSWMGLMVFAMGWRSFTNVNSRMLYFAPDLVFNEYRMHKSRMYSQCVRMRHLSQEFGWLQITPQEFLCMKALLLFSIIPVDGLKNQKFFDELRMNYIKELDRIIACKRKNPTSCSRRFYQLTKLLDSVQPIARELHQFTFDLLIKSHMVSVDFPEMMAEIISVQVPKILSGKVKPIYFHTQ
Glucocorticoid receptor (Homo sapiens), sequence (P04150 whole entry, looked up): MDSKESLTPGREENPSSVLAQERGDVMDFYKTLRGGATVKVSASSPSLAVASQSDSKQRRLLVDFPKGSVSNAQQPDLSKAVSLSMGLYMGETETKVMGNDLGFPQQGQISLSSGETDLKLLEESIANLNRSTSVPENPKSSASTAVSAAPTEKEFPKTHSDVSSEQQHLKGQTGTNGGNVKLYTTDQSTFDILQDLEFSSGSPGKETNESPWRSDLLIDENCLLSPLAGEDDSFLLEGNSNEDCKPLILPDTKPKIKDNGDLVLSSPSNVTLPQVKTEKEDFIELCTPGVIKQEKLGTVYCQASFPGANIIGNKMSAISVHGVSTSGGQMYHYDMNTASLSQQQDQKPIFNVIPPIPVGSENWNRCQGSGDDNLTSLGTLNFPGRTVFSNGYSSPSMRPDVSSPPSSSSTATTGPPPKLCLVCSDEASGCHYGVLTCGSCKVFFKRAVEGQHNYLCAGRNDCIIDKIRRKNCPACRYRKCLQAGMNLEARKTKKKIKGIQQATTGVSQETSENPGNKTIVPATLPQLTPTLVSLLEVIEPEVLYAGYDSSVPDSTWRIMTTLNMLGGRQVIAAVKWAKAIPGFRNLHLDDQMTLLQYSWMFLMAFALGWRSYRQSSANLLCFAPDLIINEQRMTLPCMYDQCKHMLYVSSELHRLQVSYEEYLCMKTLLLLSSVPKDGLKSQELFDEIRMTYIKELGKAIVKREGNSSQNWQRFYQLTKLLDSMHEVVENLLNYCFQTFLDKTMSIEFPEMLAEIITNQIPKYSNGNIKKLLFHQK

Take `CN1C(=O)OC(C)(C)C1=O`: the call in [1], in [3], in test [4], in test [5] and in test [7] was inactive. The Potency entry in [2], in test [6], in [8], in test [9], in [10] and in test [11] was “inactive” in each case. The Potency result in test [12], in [13], in test [14] and in [15] was “inactive” each time.

For the molecule `CCCCCCCCCCC(=O)O`, the molecule was called inactive in [1], in test [3], in test [4], in [5] and in test [7]. The Potency entry in test [2], in test [6], in test [8], in test [9], in [11] and in test [12] was “inactive” each time. In addition, the Potency result in test [13], in test [14] and in [15] was “inactive” throughout.

Regarding `COc1ccccc1N1CCN(CC(O)COc2cccc3ccccc23)CC1` (stereo not given), the molecule was classed as inactive in test [1], in test [3], in test [4], in [5] and in test [7]. The Potency result in test [2], in test [6], in [8], in [9], in test [16] and in [15] was “inactive” in each case. For the same molecule, the Potency in test [11] was 23.7 µM (active); in test [12], 29.8 µM (active); in test [13], 29.8 µM (active).

With `O=C1c2ccccc2C(=O)C1c1nc2ccccc2c(Br)c1O`, the molecule was classed as inactive in [1], in test [3], in test [4], in test [5] and in test [7]. For the same molecule, the Potency result in [2], in test [6], in [8], in test [9], in test [10] and in [12] was “inactive” throughout. Also, the Potency result in test [13], in test [14] and in [15] was “inactive” each time.

With `O=[N+]([O-])c1cc(C2CCCCC2)c(O)c([N+](=O)[O-])c1`, the outcome in [1], in [3], in test [4], in test [5], in test [7] and in test [18] was inactive. Further, the Potency entry in [2], in test [6], in test [8] and in [9] was “inactive” in each case. For the same molecule, the Potency in test [11] is 17.2 µM (active); in test [12], 21.6 µM (active); in [13], 19.3 µM (active); in test [17], 5.48 µM (active); in [15], 30.5 µM (active); in test [19], 12.2 µM (active).

On to `CCCC(C(=O)OCCN(CC)CC)(c1ccccc1)c1ccccc1`, for which the molecule was called inactive in [1], in [3], in test [4], in test [5] and in test [7]. The Potency entry in test [2], in test [6], in [8], in [9] and in [16] was “inactive” each time. The figures for the Potency in test [11], in test [12] and in test [13] were 8.41 µM (active), 10.6 µM (active) and 18.8 µM (active), respectively.

In the case of `CCCCCCCC/C=C\CCCCCCCCO`, the result in test [1], in test [3], in [4], in test [5] and in test [7] was inactive. The Potency entry in test [2], in test [6], in [8], in [9], in [10] and in test [11] was “inactive” in each case. For the same molecule, the Potency result in test [12], in [13], in test [14] and in test [15] was “inactive” throughout.

As to `Nc1nnc(-c2ccc([N+](=O)[O-])o2)o1`, the molecule was classed as inactive in test [1], in [3], in [4], in test [5] and in test [7]. In addition, the Potency entry in [2], in test [6], in test [8], in test [9] and in test [16] was “inactive” each time. For the same molecule, the Potency in [11] was 24.3 µM (active); in test [12], 19.3 µM (active); in test [13] it was 19.3 µM (active); in test [15] it was 61.1 µM (active).
